Structures are written as SMILES. Active and inactive are the calls of the source. Unless noted, no rule for the calls is given here.

Experiment [1] is described as follows: compound effects on lung adenocarcinoma cell viability – A549, calcein-AM fluorescence, 48 h, basal, profiling panel (AID 1162). Also: test concentration not given here. As to conditions: higher = more signal.
Experiment [2] is described as follows: compound effects on differentiated 3T3-L1 adipocyte viability – cell-based, 3T3-L1 adipocytes, calcein-AM fluorescence, 48 h, basal, profiling panel (AID 1163). Also: test concentration not given here. As to conditions: 3T3-L1 adipocytes viability, higher = more signal.
A short description of experiment [3]: compound effects on hepatocellular carcinoma cell viability – HepG2, calcein-AM fluorescence, 48 h, basal, profiling panel (AID 1164). Also: test concentration not given here. The following applies: higher = more signal.
A short description of experiment [4]: compound effects on multiple myeloma cell viability – MM1S, calcein-AM fluorescence, 48 h, basal, profiling panel (AID 1165).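 Also: viability of MM1S multiple myeloma cells under basal unstimulated conditions; test concentration not given here.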 The following applies: higher = more signal.
The nature of experiment [5]: calcein-AM signal in unstimulated myeloma cells – cell-based, calcein-AM fluorescence, 48 h, PK04 Diversity Set, profiling panel (AID 1166).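 Also: cells grown under basal conditions without added stimulus; test concentration not given here.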 As to conditions: RPMI8226 myeloma viability, higher = more signal.
Experiment [6] can be described thus: JC-1 mitochondrial signal, unstimulated HepG2 cells – cell-based, JC-1 fluorescence, 24 h, 100 nL compound, profiling panel (AID 1167). Also: test concentration not given here. The following applies: HepG2 mitochondrial potential, higher = more signal.
Experiment [7] in a line: JC-1 mitochondrial signal, unstimulated adipocytes – cell-based, JC-1 fluorescence, 3T3-L1 adipocytes, 24 h, 100 nL compound, profiling panel (AID 1168). Also: test concentration not given here. The following applies: JC-1 mitochondrial fluorescence, higher = more signal, called active from +8 up or from −8 down.
Experiment [8] in a line: JC-1 mitochondrial signal, unstimulated myeloma cells – cell-based, JC-1 fluorescence, RPMI8226, 24 h, 100 nL compound, profiling panel (AID 1169). Also: test concentration not given here. As to conditions: JC-1 mitochondrial potential fluorescence, higher = more signal.
Experiment [9] can be described thus: JC-1 mitochondrial signal, unstimulated MM1S myeloma – cell-based, JC-1 fluorescence, 24 h, 100 nL compound, profiling panel (AID 1170). Also: test concentration not given here. As to conditions: MM1S mitochondrial potential, higher = more signal.
The nature of experiment [10]: resazurin metabolic signal in A549 cells – cell-based, resazurin fluorescence, 24 h, PK04 Diversity Set, profiling panel (AID 1171). Also: test concentration not given here. As to conditions: A549 viability, higher = more signal, called active from +8 up or from −8 down.
A short description of experiment [11]: resazurin metabolic signal in HepG2 cells – cell-based, resazurin fluorescence, 24 h, PK04 Diversity Set, profiling panel (AID 1172). Also: test concentration not given here. As to conditions: HepG2 viability, higher = more signal.
Experiment [12] is described as follows: budding yeast growth changes without added modifier – OD600, strain BY4716, 24 h, basal condition, primary screen (AID 1173). As to conditions: S. cerevisiae BY4716 growth, OD600, 24 h; higher = more signal, called active from +8 up or from −8 down.
Experiment [13] is described as follows: viability profiling in MM1S myeloma cells – cell-based, resazurin fluorescence, basal, 24 h, PK04 Diversity Set, profiling panel (AID 1174). Also: test concentration not given here. As to conditions: higher = more signal, called active from +8 up or from −8 down.
In experiment [14] the target is Dihydroorotate dehydrogenase (quinone), mitochondrial (Plasmodium falciparum (isolate 3D7)) (UniProt Q08210). Nature of the experiment: inhibition of P. falciparum DHODH – biochemical, C-terminal His tag, absorbance 600 nm, primary screen (AID 1175).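 Also: recombinant parasite enzyme with a five histidine tag at its C terminus; test concentration not given here.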 As to conditions: PfDHODH enzyme, DCIP absorbance 600 nm; higher = more signal, called active from +8 up or from −8 down.

Experiment [15] can be described thus: inhibition of PAO1 biofilm formation – strain PAO1, LB-PBS medium, absorbance 600 nm, primary screen (AID 1176). Also: test concentration not given here. The following applies: P. aeruginosa PAO1 growth/biofilm, A600, 12 h; higher = more signal.
The nature of experiment [16]: growth modulation of vineyard yeast isolate – strain RM11-1a, OD600, basal, 24 h, primary screen (AID 1177).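 Also: cultures grown under basal conditions with no added stressor; test concentration not given here.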 As to conditions: S. cerevisiae RM11-1a growth, OD600, 24 h; higher = more signal, called active from +8 up or from −8 down.
A short description of experiment [17]: growth of efflux-deficient E. coli DRC39 – strain DRC39, OD650, 24 h, E. coli filamentation inducers, primary screen (AID 1178).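 Also: growth measured as culture turbidity by optical density at 650 nm; test concentration not given here.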 As to conditions: E. coli DRC39 acrAB, higher = more signal, called active from +8 up or from −8 down.
Experiment [18] in a line: growth of efflux-deficient E. coli DRC39 – strain DRC39, OD650, 48 h, E. coli filamentation inducers, primary screen (AID 1179).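 Also: screen aims at cell division blockers that make cells filament.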 As to conditions: E. coli DRC39 delta-acrAB growth, higher = more signal, called active from +8 up or from −8 down.
The nature of experiment [19]: viability profiling in RPMI8226 myeloma cells – cell-based, resazurin fluorescence, basal, 24 h, PK04 Diversity Set, profiling panel (AID 1180).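 Also: RPMI8826 multiple myeloma cell line at 5000 cells per well; test concentration not given here.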 As to conditions: higher = more signal.
In experiment [20] the target is E3 ubiquitin-protein ligase XIAP (Homo sapiens) (UniProt P98170). Description: small molecules binding XIAP protein – biophysical, small-molecule microarray, fluorescence 635 nm, primary screen (AID 1181).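 Also: score merges 667 nm emission and signal to noise over triplicate slides.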 As to conditions: higher = more signal.
Sequence of E3 ubiquitin-protein ligase XIAP (Homo sapiens) (P98170 whole entry, looked up): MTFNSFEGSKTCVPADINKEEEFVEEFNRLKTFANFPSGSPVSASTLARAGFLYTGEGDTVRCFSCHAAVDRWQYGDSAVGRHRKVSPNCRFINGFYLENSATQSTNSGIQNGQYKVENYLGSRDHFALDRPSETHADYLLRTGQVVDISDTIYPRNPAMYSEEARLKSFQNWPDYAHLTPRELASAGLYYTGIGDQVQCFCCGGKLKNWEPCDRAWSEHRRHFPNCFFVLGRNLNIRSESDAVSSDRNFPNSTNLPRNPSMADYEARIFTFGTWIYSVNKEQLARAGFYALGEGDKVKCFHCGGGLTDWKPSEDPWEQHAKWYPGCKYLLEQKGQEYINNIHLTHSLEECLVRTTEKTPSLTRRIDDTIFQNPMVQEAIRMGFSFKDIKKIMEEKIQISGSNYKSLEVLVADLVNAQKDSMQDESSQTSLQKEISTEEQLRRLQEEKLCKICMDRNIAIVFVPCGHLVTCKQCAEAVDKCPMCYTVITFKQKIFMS

Sequence of Dihydroorotate dehydrogenase (quinone), mitochondrial (Plasmodium falciparum (isolate 3D7)) (Q08210 whole entry, looked up): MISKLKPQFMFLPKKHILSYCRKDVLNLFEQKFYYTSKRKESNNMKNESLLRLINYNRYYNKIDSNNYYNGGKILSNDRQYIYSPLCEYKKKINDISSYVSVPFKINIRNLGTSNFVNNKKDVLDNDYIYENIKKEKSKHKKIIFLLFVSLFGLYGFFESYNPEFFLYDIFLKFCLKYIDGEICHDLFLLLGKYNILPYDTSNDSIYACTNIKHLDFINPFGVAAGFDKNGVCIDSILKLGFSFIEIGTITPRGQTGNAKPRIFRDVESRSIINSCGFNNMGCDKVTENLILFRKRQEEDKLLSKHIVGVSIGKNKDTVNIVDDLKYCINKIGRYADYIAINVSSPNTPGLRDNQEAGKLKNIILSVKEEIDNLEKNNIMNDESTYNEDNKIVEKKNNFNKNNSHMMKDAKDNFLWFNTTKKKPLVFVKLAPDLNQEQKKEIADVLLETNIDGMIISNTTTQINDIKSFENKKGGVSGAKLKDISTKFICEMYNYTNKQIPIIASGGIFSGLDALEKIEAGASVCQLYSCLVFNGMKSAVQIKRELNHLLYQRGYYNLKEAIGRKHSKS

Regarding `CO[C@H]1O[C@H](CO)[C@@H](OC(=O)Nc2ccc3c(c2)OCO3)[C@H](OC(=O)Nc2ccccc2)[C@@H]1OC(=O)Nc1ccccc1`, the z-score in [1] was -0.279; in experiment [2] it was -0.0955; in experiment [3], -1.27; in [4], -2; in [5], -1.66; in [6], -1.17. The z-score is 0.157 (inactive) in [7]; -0.611 in [8]; -0.191 in [9]; -1.57 (inactive) in experiment [10]; -0.671 in [11]; -0.328 (inactive) in [12]. Besides, the z-score is -1.24 (inactive) in experiment [13]; 0.345 (inactive) in experiment [15]; 1.13 (inactive) in experiment [16]; 0.399 (inactive) in experiment [17]; -0.409 (inactive) in experiment [18]; -0.682 in experiment [19]. The composite z-score in experiment [14] was -0.0612 (inactive); in experiment [20], 0.319.

Turning to `C=CCN1C(=O)[C@@]2(Cc3ccccc3)N=C(c3ccc(OCCCO)cc3)O[C@H]2c2ccccc21`, the z-score in experiment [1] is -1.38; in experiment [2], 1.56; in experiment [3] it was -1.82; in [4] it was -2.95; in experiment [5] it was -3.94; in experiment [6] it was -2.07. Further, the z-score was 1.58 (inactive) in experiment [7]; -1.11 in experiment [8]; -2.14 in experiment [9]; -1.36 (inactive) in experiment [10]; -0.406 in [11]; -2.11 (inactive) in experiment [12]. Further, the z-score was -2.82 (inactive) in experiment [13]; 1.39 (inactive) in experiment [15]; 0.414 (inactive) in experiment [16]; -0.304 (inactive) in [17]; -0.239 (inactive) in experiment [18]; -4.23 in experiment [19]. Further, the composite z-score was 0.324 (inactive) in experiment [14] and 0.212 in [20].

Turning to `COc1cc(CO)cc(I)c1O[C@H]1C=C(C(=O)NCCO)C[C@@H](N(CC2CCCCC2)C(=O)c2cc3ccccc3oc2=O)[C@@H]1O`, the z-score is 0.846 in [1]; -0.5 in [2]; 0.206 in experiment [3]; 1.01 in experiment [4]; -1.1 in experiment [5]; 0.919 in experiment [6]. The z-score is -0.294 (inactive) in experiment [7]; -0.806 in experiment [8]; -0.467 in experiment [9]; -0.206 (inactive) in [10]; 0.479 in [11]; -0.514 (inactive) in [12]. In addition, the z-score in experiment [13] is 0.308 (inactive); in experiment [15], 0.343 (inactive); in [16], 0.372 (inactive); in [17], 0.663 (inactive); in experiment [18], 0.283 (inactive); in [19], 0.393. For the same compound, the composite z-score in [14] was -0.23 (inactive); in experiment [20], -0.12.

Take `O=C1C2C=CC(C(O)C(c3ccccc3)c3ccccc3)N(Nc3ccc([N+](=O)[O-])cc3)C2C(=O)N1c1ccccc1` (stereo not given): the z-score is -0.727 in experiment [1]; -0.97 in experiment [2]; 0.585 in experiment [3]; -0.224 in [4]; -0.986 in experiment [5]; 0.581 in [6]. The z-score in experiment [7] was -0.735 (inactive); in experiment [8], 0.213; in experiment [9], -1.44; in experiment [10], 0.452 (inactive); in experiment [11] it was 0.867; in [12], 0.852 (inactive). In addition, the z-score in experiment [13] was 0.0597 (inactive); in experiment [15], 0.89 (inactive); in experiment [16] it was 0.601 (inactive); in experiment [17] it was -1.12 (inactive); in experiment [18] it was 0.058 (inactive); in experiment [19] it was -1.03. Moreover, the composite z-score in experiment [14] is 0.665 (inactive); in [20], 0.0553.

Regarding `COC(=O)[C@@]1(Cc2ccccc2N=[N+]=[N-])N=C(c2ccc(OCCCO)cc2)O[C@H]1c1ccccc1CN=[N+]=[N-]`, the z-score in experiment [1] was -2.82; in experiment [2], 0.128; in experiment [3] it was -5.51; in experiment [4] it was -3.55; in [5], -3.96; in [6], -1.98. Also, the z-score was 1.69 (inactive) in experiment [7]; -0.822 in experiment [8]; -2.91 in [9]; -3.26 (inactive) in experiment [10]; -4.57 in [11]; 1.16 (inactive) in experiment [12]. Besides, the z-score in experiment [13] was -8.21 (active); in experiment [15] it was 0.383 (inactive); in [16] it was 0.992 (inactive); in [17] it was 0.23 (inactive); in experiment [18] it was 0.887 (inactive); in experiment [19] it was -7. Also, the composite z-score was 0.648 (inactive) in experiment [14] and 0.264 in [20].

On to `CCCCCCc1nc(-c2cc(C)c(OC)c(C)c2)cc2c1[Si](C(C)C)(C(C)C)O[C@H]2c1ccccc1`, for which the z-score in experiment [1] was 0.723; in [2] it was -0.185; in experiment [3], -0.59; in experiment [4], -0.0523; in experiment [5], -0.942; in experiment [6], 0.201. Also, the z-score in experiment [7] was -0.152 (inactive); in experiment [8] it was 0.77; in [9], -0.683; in experiment [10], 0.732 (inactive); in experiment [11], 0.0796; in experiment [12], 0.54 (inactive). For the same compound, the z-score in experiment [13] was 0.0808 (inactive); in experiment [15], -0.334 (inactive); in experiment [16], 0.315 (inactive); in [17], 0.609 (inactive); in [18] it was 0.228 (inactive); in experiment [19], 0.219. The composite z-score is -0.292 (inactive) in experiment [14] and -0.244 in [20].

For `C=C(CCCC)/C(=C/C[C@H](OC(=O)c1ccncc1)c1cccc(OCCO)c1)c1cc(C(=O)OC)ccc1OC`, the z-score was 0.215 in experiment [1]; 2.52 in [2]; 0.0827 in [3]; -1.78 in experiment [4]; -1.93 in [5]; 4.13 in experiment [6]. Also, the z-score was -0.174 (inactive) in experiment [7]; -0.337 in experiment [8]; -0.342 in [9]; 2.6 (inactive) in [10]; 1.06 in experiment [11]; -0.0252 (inactive) in experiment [12]. The z-score is 0.585 (inactive) in experiment [13]; -0.988 (inactive) in [15]; -0.549 (inactive) in [16]; -0.232 (inactive) in experiment [17]; -0.0622 (inactive) in [18]; 0.15 in experiment [19]. Besides, the values for the composite z-score in [14] and in [20] were -1.61 (inactive) and -0.0916, respectively.

Turning to `COCCOC(=O)N1C(=O)[C@@]2(c3cc(C#CCNC(N)=O)ccc31)[C@H](c1ccccc1OCCO)N1[C@H](c3ccccc3)[C@H](c3ccccc3)OC(=O)[C@H]1[C@@H]2C(=O)NC[C@H](O)c1ccccc1`, the z-score is -0.991 in experiment [1]; -0.574 in experiment [2]; 0.0681 in experiment [3]; -0.344 in experiment [4]; 0.941 in experiment [5]; -1.64 in experiment [6]. In addition, the z-score in [7] was 0.392 (inactive); in [8], -0.305; in experiment [9], -0.803; in experiment [10] it was 0.868 (inactive); in experiment [11], 0.904; in [12], 2.79 (inactive). Also, the z-score is 0.335 (inactive) in experiment [13]; 0.87 (inactive) in experiment [15]; 2.1 (inactive) in experiment [16]; 0.183 (inactive) in experiment [17]; -0.32 (inactive) in [18]; 0.152 in experiment [19]. Also, the values for the composite z-score in experiment [14] and in experiment [20] were 1.03 (inactive) and -0.0911, respectively.

Regarding `C=CC[C@]1(C(=O)O)N=C(c2ccc(OCCCO)cc2)O[C@H]1c1ccccc1N=[N+]=[N-]`, the z-score in [1] is 0.144; in [2] it was 0.722; in experiment [3], -0.489; in experiment [4] it was -2.19; in experiment [5], -0.0144; in [6] it was 0.0206. The z-score in experiment [7] is 0.504 (inactive); in [8] it was -0.837; in experiment [9] it was -0.783; in experiment [10], 0.909 (inactive); in [11] it was 0.912; in experiment [12] it was -0.761 (inactive). Moreover, the z-score is 0.777 (inactive) in [13]; -1.1 (inactive) in experiment [15]; 1.21 (inactive) in [16]; 2.63 (inactive) in [17]; 1.65 (inactive) in experiment [18]; 0.248 in [19]. Moreover, the composite z-score in experiment [14] is 0.589 (inactive); in experiment [20], -0.0095.

The values above are taken from PubChem BioAssay.
